# Sampled rows, rich in hits. Any-hit rate of the full collection: about 9.8%.
# JMJD2E inh: inhibitors of human JMJD2E histone demethylase | AID 2147 | JMJD2E catalytic domain, FDH-coupled NADH fluorescence (FDH is formaldehyde dehydrogenase) | hit rate 1.6% among 230,000 | Potency, µM (titrated, usually from 57.1 µM), for the others: at the highest dose activity change, negative = inhibition, most hits filed as inhibitors; active = well fitted inhibition curve with a large enough effect, not every such curve was filed as active; inconclusive = small, poorly fitted or top-dose-only effect, or another doubt; inactive = no such curve, though single readings can be large or run the other way;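 also: potency is read from the fitted curve at half-maximal effect; 0% = wells with enzyme and -100% = buffer wells without enzyme; nearly all actives have a fitted effect of over 50% in size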
# HTT aggregate: inhibitors of mutant huntingtin aggregate formation in PC12 cells; hit rate 1.1% among 220,000; PC12 HttQ103-GFP aggregates, Acumen cytometry, 40 h; AID 1688; Potency, µM (top dose mostly 46.1 µM), for inactives: at the top dose activity change, negative = inhibition, usual class: inhibitors; also: potency is read from the fitted curve at half-maximal effect; % is scaled to controls: 0 for no effect and ±100 for the full control effect; nearly all actives have a fitted effect of over 60% in size
#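 Aggregates are detected as GFP objects 1–25 µm with signal 6 STDEV over background in lysates of induced PC12 cells. These carry Huntingtin exon 1 with 103 glutamines fused to GFP under an ecdysone promoter; compounds titrated.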
# HPGD inh: inhibitors of human 15-hydroxyprostaglandin dehydrogenase (HPGD); purified HPGD, NADH fluorescence kinetic, PGE2 substrate; Potency, µM, inactives show at the top dose activity change, negative = inhibition, hits mostly inhibitors; hit rate 4.3% among 150,000; AID 894; active = well fitted inhibition curve with a large enough effect, not every such curve was filed as active; inconclusive = small, poorly fitted or top-dose-only effect, or another doubt; inactive = no such curve, though single readings can be large or run the other way; also: potency is read from the fitted curve at half-maximal effect; % is scaled to controls: 0 for no effect and ±100 for the full control effect
# Target sequence (P15428 whole entry, looked up): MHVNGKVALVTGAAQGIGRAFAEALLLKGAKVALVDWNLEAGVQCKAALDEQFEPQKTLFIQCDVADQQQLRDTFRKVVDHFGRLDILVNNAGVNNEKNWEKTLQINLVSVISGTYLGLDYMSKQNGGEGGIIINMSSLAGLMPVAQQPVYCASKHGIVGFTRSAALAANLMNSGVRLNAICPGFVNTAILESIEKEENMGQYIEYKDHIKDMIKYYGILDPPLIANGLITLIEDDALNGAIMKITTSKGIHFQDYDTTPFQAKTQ
#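 20 nM HPGD preincubated 15 min at room temperature with compound in 50 mM Tris-HCl pH 8, 0.01% Tween 20. Started with 1 mM NAD+ and 30 uM prostaglandin E2; NADH fluorescence (360/450 nm) read 5 times over 30-s intervals, last minus first.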
# ALDH1A1 inh: inhibitors of human aldehyde dehydrogenase 1A1 | AID 1030 | Potency, µM (highest dose often 75.3 µM), inactives show at the highest dose activity, negative = inhibition, most hits filed as inhibitors | Purified ALDH1A1, NADH fluorescence, propionaldehyde substrate | P00352 | hit rate 7.3% among 220,000; active = well fitted inhibition curve with a large enough effect, not every such curve was filed as active; inconclusive = small, poorly fitted or top-dose-only effect, or another doubt; inactive = no such curve, though single readings can be large or run the other way;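 also: potency is read from the fitted curve at half-maximal effect; plate controls were no enzyme wells and a reference inhibitor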
# Target sequence (P00352 whole entry, looked up): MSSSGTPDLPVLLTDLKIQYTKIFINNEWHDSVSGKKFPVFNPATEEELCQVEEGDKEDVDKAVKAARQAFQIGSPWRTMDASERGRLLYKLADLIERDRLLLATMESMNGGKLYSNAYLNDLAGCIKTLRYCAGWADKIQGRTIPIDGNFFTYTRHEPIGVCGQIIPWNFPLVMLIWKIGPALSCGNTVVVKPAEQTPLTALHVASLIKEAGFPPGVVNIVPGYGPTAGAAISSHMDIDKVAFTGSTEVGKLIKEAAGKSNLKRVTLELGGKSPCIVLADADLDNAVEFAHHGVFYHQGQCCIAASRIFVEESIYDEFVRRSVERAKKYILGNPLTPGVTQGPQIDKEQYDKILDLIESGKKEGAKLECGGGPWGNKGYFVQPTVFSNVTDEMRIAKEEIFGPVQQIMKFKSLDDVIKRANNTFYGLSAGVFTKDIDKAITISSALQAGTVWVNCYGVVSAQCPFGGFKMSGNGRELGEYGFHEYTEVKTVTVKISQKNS
# HTT ATP protect: Huntington cell model cytoprotection by ATP luminescence | hit rate 0.14% among 230,000 | Potency, µM (doses to about 56.4 µM), for the others: cytoprotection (ATP increase), usual class: activators | AID 1471 | PC12 HTT-Q103 induced, cytoprotection, ATP luminescence, 40 h; also: potency is read from the fitted curve at half-maximal effect; % of control where 0% means no effect; nearly all actives have a fitted effect of over 45% in size
#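 Compounds were screened for protection of PC12 cells against cell death after tebufenozide induction (100 nM final) of mutant Huntingtin exon 1 (Q103) fused to GFP.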
# CBFb RUNX1 block: inhibitors of human CBF-beta and RUNX1 interaction; 230,000 tested, under 10 active; Potency, µM (series often up to 59.8 µM), inactives show top-dose activity, negative = inhibition, actives largely listed as inhibitors; AID 1477; Q01196+Q13951; AlphaScreen CBFb-His/RUNX1-biotin binding, biochemical; also: % of control where 0% means no effect
#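 Inhibition was taken as any reduction in AlphaScreen signal from the CBF-beta–RUNX1 pair (His and biotin tags, 30 nM each), measured after compound (15 min) and bead (90 min) incubations at room temperature.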
# * = called active by the depositor; ? = inconclusive; nt = not tested or not shown; ! = repeats disagree; [ ] = remark or other dose. Unless noted, calls follow the shape of the dose curve; as a rule, active = well fitted curve in the direction sought with a large enough effect; inconclusive = small, poorly fitted or top-dose-only effect, or another doubt; inactive = no such curve, though single readings can be large; an effect the other way counts as inactive or inconclusive.
SMILES,JMJD2E inh,HTT aggregate,HPGD inh,ALDH1A1 inh,HTT ATP protect,CBFb RUNX1 block
O=[N+]([O-])c1ccc(N2CCCC2)c2ccncc12,1%,22µM*,nt,-7%,-37%,-14%
COc1cc2c(c3oc4cccc(O)c4c(=O)c13)C1C=CO[C@@H]1O2 (some centres not stated),nt,nt,nt,nt,nt,2%
O=C1NC(=O)N(c2ccc3c(c2)OCO3)C(=O)/C1=C/c1ccc(N2CCCCC2)o1,-9%,-13%,-12%,-11%,-11%,1%
CC(C)=CCSc1nnc([C@@H](N)Cc2c[nH]c3ccccc23)o1,-23%,7%,-7%,?,9%,-7%
CN(C)CS/C(N)=N/[C@H](O)C(Cl)(Cl)Cl,nt,nt,-10%,3.2µM*,-7%[10 µM],nt
NCC(O)c1cccc(O)c1 (configuration not stated),nt,-16%,nt,nt,-9%,nt
CN1CCC(O)(c2ccccc2)C(C(=O)c2ccccc2)C1 (configuration not stated),0%,20%,-4%,0.14µM*,26%,0%
Cn1c(SCc2nc3cc(C(=O)O)ccc3c(=O)[nH]2)nnc1C(F)(F)F,?,8%,nt,-6%,9%,14%
NNC(N)=S,nt,nt,-4%,?,-2%,4%[21.7 µM]
CC1CCN(CC(=O)c2ccccc2Cl)CC1,0%,0%,-6%,?,0%[10 µM],1%
CC#C[C@]1(O)CC[C@H]2C3C=C(C)C4=CC(=O)C=C[C@]4(C)[C@H]3[C@@H](O)C[C@@]21C (some centres not stated),nt,nt,nt,nt,nt,24%
CCC(=NCCc1c[nH]c2ccccc12)c1c(O)n(C)c(=O)n(C)c1=O,-3%,7.9µM*,-5%,3%,-28%,2%
O=C1NC(=O)N(Cc2ccccc2)C(=O)/C1=C/C=C/c1ccco1,-15%,-9%[9.22 µM],nt,nt,-9%[10 µM],nt
O=C1/C(=C\c2ccccc2)C[C@@]2(O)[C@H]3Cc4ccc(O)c5c4[C@@]2(CCN3CC2CC2)[C@@H]1O5,-4%,nt,-14%,-3%,-80%,10%[21.7 µM]
COc1cccc(NP(=O)(Oc2ccc(Cl)cc2)Oc2ccc(Cl)cc2)c1,4%,-29%,-10%,9%,4%[10 µM],21%
COc1cc(CNC(=O)CCCC/C=C/C(C)C)ccc1O,0%,-2%,-24%,2µM*!,-44%[1.9 µM],?
C#CCOS(=O)OC1CCCCC1Oc1ccc(C(C)(C)C)cc1 (configuration not stated),?,nt,-19%,?,nt,nt
N=c1c2c(n(Cc3ccc(Cl)cc3Cl)c3c1CCC3)CCCC2,3%,6.3µM*,6%,1%,-49%,1%
C#CCN[C@@H](C)Cc1ccccc1,nt,nt,nt,nt,25%[1.9 µM],nt
CCOP(=S)(OCC)Oc1cc(C)oc(=O)c1,?,5%[9.22 µM],nt,7.9µM*,33%[10 µM],-2%
COc1ccc(C2N(c3cc(C)on3)C(=O)C3CCCN32)cc1 (configuration not stated),-16%,20%[9.22 µM],nt,?,-23%,9%
O=c1cc(-c2ccc(O)cc2)oc2c([C@H]3O[C@@H](CO)[C@@H](O)[C@@H](O)[C@@H]3O)c(O)cc(O)c12,-28%[25.5 µM],nt,-7%,-6%[20.9 µM],-5%[40.3 µM],-5%[21.7 µM]
CCc1ccc(N2C(=O)NC(=O)/C(=C/c3cccn3CCOc3ccc(C)cc3)C2=O)cc1,1%,?,-7%,7%,24%[1.9 µM],-27%
C[C@]12CN(CC[N+](C)(C)C)C[C@]1(C)[C@@H]1CC[C@@H]2O1,nt,nt,2%,0%[13.5 µM],0%[10 µM],nt
Cc1ccc(-n2nc(C)c3c2NC(=O)CSC3c2ccc3c(c2)OCO3)cc1 (configuration not stated),?,?,18µM*,?,-36%,-5%
SMILES,JMJD2E inh,HTT aggregate,HPGD inh,ALDH1A1 inh,HTT ATP protect,CBFb RUNX1 block
COc1ccc(N2C(=O)NC(=O)/C(=C/c3ccc(N4CCOCC4)cc3)C2=O)cc1,?,5%,nt,10µM*,-52%,0%
Cc1oc2ccc(OC(=O)N3CCOCC3)cc2c1C(=O)OC(C)C,6%,1%,-9%,4µM*,-7%,8%
CCC(=NCCOc1ccc(Cl)cc1)c1c(O)n(C)c(=O)n(C)c1=O,-5%,11µM*,-10%,4%,-23%,10%
CC(=O)Nc1ccccc1C(=O)OCC(=O)c1ccccc1Cl,1%,0%,-10%,-11%,nt,5%
S=C(c1ccc(Cl)cc1)N1CCOCC1,-1%,-8%,22µM*,?,-14%,7%
CC1(C)CCC(C)(C)c2c1ccc(O)c2Cc1c(O)ccc2c1C(C)(C)CCC2(C)C,nt,nt,-10%,-8%[13.5 µM],6%[10 µM],nt
O=C(c1ccc2c(c1)ncn2C1CCCCCC1)N1CCC2(CC1)OCCO2,4%,3%,14µM*,-13%,-1%,1%
O=[N+]([O-])c1ccccc1CCl,nt,nt,2%,13µM*,?,2%[21.7 µM]
CCC[CH2][Sn]([Cl])([Cl])[Cl],nt,nt,-3%,?,-3%,11%[21.7 µM]
CCOc1ccc(N2C(=O)NC(=O)/C(=C\c3cc(OC)c(OC)cc3[N+](=O)[O-])C2=O)cc1,nt,7%,28µM*,11µM*,-10%[0.074 µM],2%
N#CC(C#N)=Cc1cc(O)c(O)c(O)c1,2µM*,-16%,?,28µM*,-26%,-5%
O=C(O)[C@@H]1[C@H](C(=O)O)[C@]2(Cl)C(Cl)=C(Cl)[C@@]1(Cl)C2(Cl)Cl,nt,nt,-21%,3.2µM*,0%[10 µM],nt
C/C=C(/C)C(=O)O[C@H]1C(C)=C2C([C@@H]1OC(=O)CCCCCCC)[C@@](C)(OC(C)=O)C[C@@H](OC(=O)CCC)[C@@]1(O)[C@H]2OC(=O)[C@@]1(C)O (some centres not stated),-12%,nt,?,?,nt,4%
C[C@@H]1CC[C@H]2[C@@H](C)C(=O)O[C@@H]3OC4(C)CC[C@@H]1C32OO4 (some centres not stated),16%,3.2µM*,-3%,3%,-154%,-6%
CN1CCCCC1Cn1cc(C(=O)c2cc([N+](=O)[O-])ccc2I)c2ccccc21 (configuration not stated),nt,nt,nt,nt,nt,6%
Oc1cc2c(cc1O)[C@H]1c3ccccc3CN[C@H]1CC2,25µM*,nt,8.9µM*,?,-29%,3%
CCCCC/C=C\C/C=C\C/C=C\CCCCC(=O)NCCO,-3%,nt,-3%,-1%,2%,-1%
CCN1C(=O)C(=C/C=C/c2ccco2)C(=O)N(CC)C1=S,16µM*,?,11µM*,1.3µM*,-11%[10 µM],?
CN1CCN(C(=S)c2ccc([N+](=O)[O-])cc2)CC1,-3%,3%,28µM*,?,5%[10 µM],-3%
N[C@H](Cc1ccc(N(CCCl)CCCl)cc1)C(=O)O,nt,nt,nt,nt,-32%[1.9 µM],nt
C[C@H]1CC[C@@H]2[C@@H](C)[C@H]3[C@H](C[C@H]4[C@@H]5CC=C6CC(O[C@@H]7O[C@H](CO)[C@H](O)[C@H](O[C@@H]8O[C@H](CO)[C@@H](O)[C@H](O)[C@H]8O)[C@H]7O[C@H]7O[C@@H](C)[C@H](O)[C@@H](O)[C@H]7O)CC[C@]6(C)[C@H]5CC[C@]34C)N2C1 (some centres not stated),nt,22µM*,-4%,22µM*,-102%,-12%[21.7 µM]
Cc1ccnc(-n2c(C)cc(C=C3C(=O)N(C)C(=S)N(C)C3=O)c2C)c1,-28%,12%,32µM*,?,9%,-7%
O=[N+]([O-])c1ccc2nc(N3CCNCC3)ccc2c1,-4%,nt,-16%,25µM*,-58%,-1%
N#CC(Cl)Cl,nt,nt,-10%,18µM*,-57%,3%[21.7 µM]
